Data: PubChem BioAssay (Tox21)
Inconclusive results are not listed. The source made the active and inactive calls. Unless noted, calls come from the whole dose curve.

Experiments:
[1] = Nuclear factor erythroid 2-related factor 2/antioxidant responsive element (Nrf2/ARE) small molecule agonists: qHTS cell viability counter screen in human keratinocytes (AID 1919968; active = well fitted curve in the direction sought with a large enough effect in the repeat runs; an effect the other way counts as inactive or inconclusive; note: nearly all actives have a fitted effect of over 55% in size)
Method in brief: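 Parallel cytotoxicity read: KeratinoSens HaCaT cells, compound treatment 23 h, viability by CellTiter-Fluor fluorescence 1 h post-reagent.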

[2] = Nuclear factor erythroid 2-related factor 2/antioxidant responsive element (Nrf2/ARE) small molecule agonists: luciferase reporter gene qHTS assay in human keratinocytes (AID 1919969); note: nearly all actives have a fitted effect of over 35% in size
[3] = molecular target: Gonadotropin-releasing hormone receptor (Homo sapiens) (UniProt P30968); experiment: Human gonadotropin-releasing hormone receptor (GnRHR) small molecule agonists, calcium flux assay in GnRHR-HEK293 cells (AID 1920063); note: nearly all actives have a fitted effect of over 35% in size
Method in brief: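 Calcium flux, agonist mode, human GnRHR stably integrated in HEK293; dye 1 h at 37 C before compound; Ex/Em=480/540 kinetic read, 3 min; 15 concentrations, triplicate.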

[4] = molecular target: KiSS-1 receptor (Homo sapiens) (UniProt Q969F8); experiment: Human kisspeptin (KISS1R) small molecule agonists, calcium flux assay in KISS1R-HEK293 cells (AID 1920064; active = well fitted curve in the direction sought with a large enough effect in the repeat runs; an effect the other way counts as inactive or inconclusive)
Method in brief: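 Triplicate 15-concentration series were applied to dye-loaded human KISS1R HEK293 cells, and agonist-evoked calcium fluorescence was captured for 3 min.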

[5] = G protein-coupled receptor (GPCR) small molecule agonists, calcium flux assay: HEK293 wild type cell line counter screen (AID 1920065)
Method in brief: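 Non-specific calcium responders were flagged by adding DMSO-dissolved compounds to dye-loaded cells and reading 480/540 nm fluorescence each second for 3 min; ATP served as positive control.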

[6] = p53 small molecule agonists, cell-based qHTS assay with human liver microsomes (AID 1963577)
Method in brief: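 Cells carrying a p53-responsive bla reporter were rested 5 h (37 C, 5% CO2) before compound transfer. Human liver microsomes plus NADPH, 0.5 mg/mL final apiece, supplied metabolism during the 16 h 37 C exposure.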

[7] = p53 small molecule agonists, cell-based qHTS assay with rat liver microsomes (AID 1963578)
Method in brief: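 Fluorescence from a beta-lactamase reporter under a p53 response element was measured after cells had been incubated 16 h at 37 C with test compound and rat liver microsomes plus NADPH (0.5 mg/mL final each).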

[8] = p53 small molecule agonists, cell-based qHTS assay with human liver microsomes: qHTS cell viability counter screen (AID 1963579); note: nearly all actives have a fitted effect of over 45% in size
Method in brief: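 Seed p53RE-bla cells at 4,000 per well; incubate 5 h at 37 C; add compound, human liver microsomes and NADPH; incubate 16 h at 37 C; add CellTiter-Glo; after 30 min at room temperature, read luminescence.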

[9] = p53 small molecule agonists, cell-based qHTS assay with rat liver microsomes: qHTS cell viability counter screen (AID 1963580); note: nearly all actives have a fitted effect of over 45% in size
Method in brief: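 After the beta-lactamase ratio was read, CellTiter-Glo was added to the same wells and luminescence measured at 30 min; cells had been treated 16 h at 37 C with compounds, rat liver microsomes and NADPH (0.5 mg/mL final each).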

[10] = p53 small molecule agonists, cell-based qHTS assay: qHTS cell viability counter screen (AID 1963581); note: nearly all actives have a fitted effect of over 45% in size
Method in brief: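 Multiplexed with the reporter read, a CellTiter-Glo step (30 min, room temperature) gauges ATP-based viability of HCT-116 p53RE-bla cells after 16 h compound incubation at 37 C.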

[11] = p53 small molecule agonists, cell-based qHTS assay (AID 1963582; active = well fitted activation curve with a large enough effect in the signal ratio in the repeat runs, not every such curve was filed as active; the % refers to the signal ratio)
Method in brief: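 Beta-lactamase reporter cells (p53RE-bla) treated with compounds for 16 h at 37 C; FRET substrate, 2 h, room temperature; fluorescence intensity.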

[12] = molecular target: 5-hydroxytryptamine receptor 2A (Homo sapiens) (UniProt P28223); experiment: 5-hydroxytryptamine receptor 2A (HTR2A) small molecule agonists, cell-based qHTS assay (AID 1963587); note: nearly all actives have a fitted effect of over 30% in size
Method in brief: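 CHO cells stably expressing human HTR2A, plated 18 h, loaded with calcium dye 1 h at 37 C. Agonist mode: compounds added and intracellular calcium fluorescence recorded kinetically for 2 min at 1 sec intervals.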

[13] = molecular target: Muscarinic acetylcholine receptor M1 (Homo sapiens) (UniProt P11229); experiment: Cholinergic receptor muscarinic 1 (CHRM1) small molecule antagonists, cell-based qHTS assay (AID 1963588); note: nearly all actives have a fitted effect of over 40% in size
Method in brief: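 Compounds were tested at 15 concentrations in three independent runs. Dye-loaded CHRM1-CHO cells were exposed 5 min at room temperature before stimulation by acetylcholine added at 50nM. Intracellular calcium was read kinetically on FDSS for 3 min.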

[14] = molecular target: Muscarinic acetylcholine receptor M1 (Homo sapiens) (UniProt P11229); experiment: Cholinergic receptor muscarinic 1 (CHRM1) small molecule agonists, cell-based qHTS assay (AID 1963589); note: nearly all actives have a fitted effect of over 35% in size
Method in brief: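 qHTS, 15-point titration, 3 independent runs: compounds pin-transferred onto dye-loaded CHRM1-CHO cells (human M1), calcium fluorescence followed every second to detect agonism.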

[15] = cAMP Responsive Elements (CRE) small molecule agonists, cell-based qHTS assay (AID 1963590)
Method in brief: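 Quantitative HTS for CRE agonists: HEK 293T CRE-bla cells, overnight plating, 3 h compound incubation at 37 C/5% CO2, then 2 h room-temperature LiveBLAzer B/G FRET substrate loading.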

[16] = cAMP Responsive Elements (CRE) small molecule antagonists, cell-based qHTS assay (AID 1963591; active = well fitted inhibition curve with a large enough effect in the signal ratio in the repeat runs, not every such curve was filed as active; the % refers to the signal ratio)
Method in brief: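 Fluorescence intensity from cleaved LiveBLAzer B/G substrate (2 h, room temperature) quantified CRE-bla activity in HEK 293T cells exposed 3 h to compound with 0.25 uM final NKH477.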

[17] = molecular target: Beta-2 adrenergic receptor (Homo sapiens) (UniProt P07550); experiment: Adrenergic beta2 receptor (ADRB2) small molecule antagonists, cell-based qHTS assay (AID 1963592); note: series mostly up to about 92 µM; nearly all actives have a fitted effect of over 50% in size
Method in brief: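 Assay format: CHO-ADRB2 cells, 18-20hr seeding at 37C/5% CO2, then compound plus 1nM isoproterenol agonist mix for 0.5hr RT. Homogeneous time-resolved fluorescence cAMP detection after 1hr, expressed as 665/615 nm ratio.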

[18] = molecular target: Beta-2 adrenergic receptor (Homo sapiens) (UniProt P07550); experiment: Adrenergic beta2 receptor (ADRB2) small molecule agonists, cell-based qHTS assay (AID 1963593);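 note: CHO cells stably overexpressing human ADRB2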
Method in brief: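 CHO cells stably over-expressing ADRB2 were plated overnight at 37C, then dosed with compounds plus a stimulation mix containing 100uM IBMX and 25uM Ro-20-1724 for 0.5hr at room temperature. cAMP was measured by HTRF competition, 1hr.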

[19] = molecular target: D(2) dopamine receptor (Homo sapiens) (UniProt P14416); experiment: Dopamine D2 receptor (DRD2) small molecule agonists, cell-based qHTS assay (AID 1963594); note: nearly all actives have a fitted effect of over 35% in size
Method in brief: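 HEK293 cells stably expressing human DRD2, pre-treated with PDE inhibitor Ro20-1724 (0.1 mM final) and compound 10 min at room temperature, then stimulated with NKH477 (200nM […]) for 30 min. cAMP read by HTRF (665/620 nm).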

[20] = molecular target: D(2) dopamine receptor (Homo sapiens) (UniProt P14416); experiment: Dopamine D2 receptor (DRD2) small molecule antagonists, cell-based qHTS assay (AID 1963595; active = well fitted inhibition curve with a large enough effect in the signal ratio in the repeat runs, with a control signal flat; the % refers to the signal ratio)
Method in brief: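 DRD2-HEK293; 0.1 mM Ro20-1724; cpd 10 min RT; NKH477 200 nM + quinpirole 12 nM, 30 min RT; HTRF cAMP (cAMP-d2/anti-cAMP cryptate), 665/620 nm ratio after 1 h.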
% is set by controls: 0 for no effect and ±100 for the full control effect.

D(2) dopamine receptor (Homo sapiens), sequence (P14416 whole entry, looked up): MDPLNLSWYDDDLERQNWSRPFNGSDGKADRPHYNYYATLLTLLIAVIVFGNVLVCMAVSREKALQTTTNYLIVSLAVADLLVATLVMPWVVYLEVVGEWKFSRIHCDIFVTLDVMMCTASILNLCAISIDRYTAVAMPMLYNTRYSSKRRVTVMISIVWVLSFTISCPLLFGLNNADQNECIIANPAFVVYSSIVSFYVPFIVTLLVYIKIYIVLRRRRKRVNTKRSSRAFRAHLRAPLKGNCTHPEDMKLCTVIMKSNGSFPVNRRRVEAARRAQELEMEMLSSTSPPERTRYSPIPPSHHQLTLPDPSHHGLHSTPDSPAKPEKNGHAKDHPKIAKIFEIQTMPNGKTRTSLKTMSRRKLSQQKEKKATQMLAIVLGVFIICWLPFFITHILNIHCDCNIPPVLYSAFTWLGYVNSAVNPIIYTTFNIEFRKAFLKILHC
Muscarinic acetylcholine receptor M1 (Homo sapiens), sequence (P11229 whole entry, looked up): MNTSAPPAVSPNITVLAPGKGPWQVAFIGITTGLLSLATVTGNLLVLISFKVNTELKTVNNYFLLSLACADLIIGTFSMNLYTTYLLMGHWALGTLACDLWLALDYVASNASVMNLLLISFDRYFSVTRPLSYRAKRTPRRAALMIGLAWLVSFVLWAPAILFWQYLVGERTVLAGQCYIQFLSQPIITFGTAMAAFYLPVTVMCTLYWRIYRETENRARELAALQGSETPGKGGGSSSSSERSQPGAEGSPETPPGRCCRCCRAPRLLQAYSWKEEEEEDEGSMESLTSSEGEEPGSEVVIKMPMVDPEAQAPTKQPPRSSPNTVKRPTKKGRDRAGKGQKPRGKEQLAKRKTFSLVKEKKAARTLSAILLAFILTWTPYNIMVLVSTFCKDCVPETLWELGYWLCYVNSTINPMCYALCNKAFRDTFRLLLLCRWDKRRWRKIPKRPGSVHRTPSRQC
KiSS-1 receptor (Homo sapiens), sequence (Q969F8 whole entry, looked up): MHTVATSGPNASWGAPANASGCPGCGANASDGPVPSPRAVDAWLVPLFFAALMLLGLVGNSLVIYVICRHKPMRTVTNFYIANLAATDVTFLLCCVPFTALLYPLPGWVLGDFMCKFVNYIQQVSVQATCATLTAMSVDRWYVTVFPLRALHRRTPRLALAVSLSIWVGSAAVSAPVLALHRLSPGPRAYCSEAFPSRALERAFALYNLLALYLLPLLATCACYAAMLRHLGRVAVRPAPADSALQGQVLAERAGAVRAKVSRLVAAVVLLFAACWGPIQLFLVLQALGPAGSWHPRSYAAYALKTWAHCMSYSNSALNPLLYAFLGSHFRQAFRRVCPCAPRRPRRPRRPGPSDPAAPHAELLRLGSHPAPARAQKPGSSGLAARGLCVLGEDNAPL
Gonadotropin-releasing hormone receptor (Homo sapiens), sequence (P30968 whole entry, looked up): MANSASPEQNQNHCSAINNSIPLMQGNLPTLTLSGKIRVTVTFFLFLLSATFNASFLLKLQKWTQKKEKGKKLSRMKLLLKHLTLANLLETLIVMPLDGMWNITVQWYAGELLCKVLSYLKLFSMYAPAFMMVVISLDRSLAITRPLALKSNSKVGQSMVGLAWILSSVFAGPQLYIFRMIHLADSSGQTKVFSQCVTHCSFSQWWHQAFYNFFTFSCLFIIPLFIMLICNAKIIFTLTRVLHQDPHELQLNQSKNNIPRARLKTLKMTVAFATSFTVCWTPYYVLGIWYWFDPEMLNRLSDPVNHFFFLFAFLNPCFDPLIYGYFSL
5-hydroxytryptamine receptor 2A (Homo sapiens), sequence (P28223 whole entry, looked up): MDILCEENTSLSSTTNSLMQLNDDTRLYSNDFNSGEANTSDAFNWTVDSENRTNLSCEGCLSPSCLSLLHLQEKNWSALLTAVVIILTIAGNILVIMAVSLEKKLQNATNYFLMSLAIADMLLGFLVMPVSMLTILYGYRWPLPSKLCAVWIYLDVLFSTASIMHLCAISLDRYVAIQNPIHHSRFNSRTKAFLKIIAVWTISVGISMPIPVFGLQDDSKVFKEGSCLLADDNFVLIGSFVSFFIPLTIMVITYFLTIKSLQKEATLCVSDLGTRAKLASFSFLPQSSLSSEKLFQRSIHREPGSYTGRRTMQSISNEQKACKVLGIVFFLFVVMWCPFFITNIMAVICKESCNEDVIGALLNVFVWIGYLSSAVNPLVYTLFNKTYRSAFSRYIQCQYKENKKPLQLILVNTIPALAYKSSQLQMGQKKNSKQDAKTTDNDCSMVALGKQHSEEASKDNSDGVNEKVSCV
Beta-2 adrenergic receptor (Homo sapiens), sequence (P07550 whole entry, looked up): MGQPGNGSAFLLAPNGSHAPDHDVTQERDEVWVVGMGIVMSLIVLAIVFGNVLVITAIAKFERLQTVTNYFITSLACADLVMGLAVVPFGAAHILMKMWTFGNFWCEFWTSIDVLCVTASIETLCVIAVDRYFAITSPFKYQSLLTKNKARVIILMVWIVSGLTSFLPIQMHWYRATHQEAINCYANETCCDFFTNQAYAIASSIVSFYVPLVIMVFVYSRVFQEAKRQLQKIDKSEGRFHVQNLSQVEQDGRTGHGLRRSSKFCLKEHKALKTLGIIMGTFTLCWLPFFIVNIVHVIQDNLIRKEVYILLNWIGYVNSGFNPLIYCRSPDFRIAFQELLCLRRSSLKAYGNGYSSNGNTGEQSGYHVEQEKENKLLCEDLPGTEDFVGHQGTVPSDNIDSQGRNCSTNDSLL

CC(=O)CC(C)C
inactive: Potency [1] | Potency [2] | Potency [3] | outcome [4] | outcome [5] | Potency [6] | Potency [7] | Potency [8] | Potency [9] | Potency [10] | Potency [11] | Potency [12] | Potency [13] | Potency [14] | Potency [15] | Potency [16] | Potency [17] | Potency [18] | Potency [19] | Potency [20]

CCCCOc1cc(C(=O)OCCN(CC)CC)ccc1N
inactive: Potency [1] | Potency [2] | Potency [3] | outcome [4] | outcome [5] | Potency [6] | Potency [7] | Potency [8] | Potency [9] | Potency [10] | Potency [11] | Potency [12] | Potency [13] | Potency [14] | Potency [15] | Potency [16] | Potency [17] | Potency [18] | Potency [19] | Potency [20]

COC(=O)C1CC(=O)C(C(=O)OC)CC1=O (stereo unspecified)
inactive: activity change, negative = cytotoxicity [1] 2.06% [at 8.39 µM] | activity, positive = activation [2] -3.71% [at 8.39 µM] | activity change [3] 0.483% [at 5.22 µM, hits give high values] | activation [4] 0.0459% [at 6.97 µM] | activation [5] -0.0233% [at 5.23 µM] | activation [6] -0.316% [at 5.99 µM] | activation [7] -0.919% [at 5.99 µM] | activity change, negative = cytotoxicity [8] -6.82% [at 5.99 µM] | activity change, negative = cytotoxicity [9] -4.56% [at 5.99 µM] | activity change, negative = cytotoxicity [10] -4.07% [at 5.99 µM] | activation [11] -3.72% [at 5.99 µM] | activation [12] 7.2% [at 7.02 µM] | activity, negative = inhibition [13] 62.7% [at 5.58 µM] | activation [14] 0.037% [at 6.97 µM] | activation [15] 0.379% [at 8.39 µM] | activity change, negative = inhibition [16] -7.12% [at 8.39 µM] | activation [19] -0.218% [at 8.39 µM] | activity change, negative = inhibition [20] -0.133% [at 8.38 µM]

CNC(=O)c1c(I)c(NC(=O)CCCCC(=O)Nc2c(I)c(C(=O)O)c(I)c(C(=O)NC)c2I)c(I)c(C(=O)O)c1I
inactive: Potency [1] | Potency [2] | Potency [3] | outcome [4] | outcome [5] | Potency [6] | Potency [7] | Potency [8] | Potency [9] | Potency [10] | Potency [11] | Potency [12] | Potency [13] | Potency [14] | Potency [15] | Potency [16] | Potency [17] | Potency [18] | Potency [19] | Potency [20]

OC[C@@H](O)[C@@H](O)CO
inactive: Potency [1] | Potency [2] | Potency [3] | outcome [4] | outcome [5] | Potency [6] | Potency [7] | Potency [8] | Potency [9] | Potency [10] | Potency [11] | Potency [12] | Potency [13] | Potency [14] | Potency [15] | Potency [16] | Potency [17] | Potency [19] | Potency [20]

O=C1c2ccccc2C(=O)N1CO
inactive: Potency [1] | Potency [2] | Potency [3] | outcome [4] | outcome [5] | Potency [6] | Potency [7] | Potency [8] | Potency [9] | Potency [10] | Potency [11] | Potency [12] | Potency [13] | Potency [14] | Potency [15] | Potency [17] | Potency [18] | Potency [19] | Potency [20]

C1=C\CC/C=C\CC/1
inactive: Potency [1] | Potency [2] | Potency [3] | outcome [4] | outcome [5] | Potency [6] | Potency [7] | Potency [8] | Potency [9] | Potency [10] | Potency [11] | Potency [12] | Potency [13] | Potency [14] | Potency [15] | Potency [16] | Potency [17] | Potency [18] | Potency [19] | Potency [20]
